For orientation: AC50 means the concentration at which the activity in the assay is half-maximal.

Where a name gives a salt, the structure may show the parent alone.

The text below walks through data of article PMC6792352, “Limited Chemical Structural Diversity Found to Modulate Thyroid Hormone Receptor in the Tox21 Chemical Library” (Environmental Health Perspectives, 2019).

This experiment deals with thyroid hormone receptor (endogenous TRα and TRβ). More on the design: species or system GH3-TRE-Luc (rat pituitary); GH3-TRE-Luc luciferase reporter, antagonist mode against 1 nM T3, loss of signal, qHTS. As to conditions: read-out: Average AC50 (uM) GH3-TRE-Antag, antagonist mode, 1 nM T3, no GH3 cytotoxicity hit.
For the molecule `CN(CC(=O)N1CCOCC1)Cc1c(Cl)cccc1NC(=O)c1ccccc1` [Fominoben hydrochloride], the AC50 is greater than 50 µM.
In the case of `CCC(=O)Oc1ccc(/C(CC)=C(\CC)c2ccc(OC(=O)CC)cc2)cc1` [Diethylstilbestrol dipropionate], the AC50 amounted to 56.1 µM.
For `C[C@](N)(Cc1ccc(O)c(O)c1)C(=O)O` [Methyldopa sesquihydrate], the concentration at half-maximal activity (AC50) is greater than 50 µM.
Take `CN1[C@@H](CC(=O)c2ccccc2)CCC[C@H]1C[C@H](O)c1ccccc1` [Lobeline]: the half-maximal activity concentration (AC50) was determined as 29.3 µM.
`CC[C@@]1(O)C(=O)OCc2c1cc1n(c2=O)Cc2cc3c(CN(C)C)c(O)ccc3nc2-1` [Topotecan hydrochloride]: the AC50 was found to be 2.45 µM.
To `CC(C)OC(=S)S` [Proxan-sodium] belongs greater than 90 µM; to `Cc1ccc(Cl)c(Nc2ccccc2C(=O)O)c1Cl` [Meclofenamate sodium], 30.6 µM; to `COc1ccc(Cc2nccc3cc(OC)c(OC)cc23)cc1OC` [Papaverine hydrochloride], 15.6 µM.
To `CCOc1ccc2[nH]cc(C(=O)NCc3ccccc3)c(=O)c2n1` [CP-457920] belongs 45.2 µM; to `c1ccc2c(c1)Cc1ccccc1-2` [Fluorene], 55.8 µM.
To `CCCCCCCCCC(C)C=O` (stereo not drawn) [2-Methylundecanal] belongs 40.2 µM.
For `CCCCN(CCCC)CCC(O)c1cc2c(Cl)cc(Cl)cc2c2cc(C(F)(F)F)ccc12` (stereo not drawn) [Halofantrine hydrochloride], the half-maximal activity concentration (AC50) turned out to be 15.6 µM.
The value for `Nc1ccc(Br)cc1` [4-Bromoaniline] was 47.9 µM; that for `CC/C=C/CCCCCCCCC1CC(=O)OC1=O` (stereo not drawn) [(Tetrapropenyl)succinic anhydride] was 65.5 µM.
The value for `CCOc1ccc(O)cc1` [4-Ethoxyphenol] was 82.5 µM; that for `CCN(CC)CCCC(C)Nc1c2ccc(Cl)cc2nc2ccc(OC)cc12` (stereo not drawn) [Quinacrine dihydrochloride dihydrate] was 29.4 µM; that for `c1ccc2c(c1)Oc1ccccc1S2` [Phenoxathiin] was greater than 90 µM.
To `CON(C)C(=O)Nc1ccc(Cl)c(Cl)c1` [Linuron] belongs 61.4 µM.
Take `CNc1cc(OC)c(C(=O)N[C@@H]2CCN(Cc3ccccc3)[C@@H]2C)cc1Cl` (racemic) [Nemonapride]: the concentration at half-maximal activity (AC50) is 36.4 µM.
Turning to `CC(C)(C)c1ccc(CCC=O)cc1` [3-(4-tert-Butylphenyl)propanal], the AC50 was 56.6 µM.
The value for `CCC(C)c1cc(C(C)(C)C)c(O)c(C(C)(C)C)c1` (stereo not drawn) [4-(Butan-2-yl)-2,6-di-tert-butylphenol] was 23.6 µM; that for `O=C(O)C[C@H](O)C[C@H](O)/C=C/c1c(C2CC2)nc2ccccc2c1-c1ccc(F)cc1` [Pitavastatin calcium] was 46.3 µM; that for `O=C(O)Cn1c(C(=O)Nc2nc(-c3ccccc3Cl)cs2)cc2ccccc21` [Lintitript] was greater than 50 µM.
The value for `Clc1cc(Cl)c2c(c1)N=C1CCCCCN1C2` [1,3-dichloro-6,7,8,9,10,12-hexahydroazepino[2,1-b]quinazoline hydrochloride (1:1)] was 40.1 µM; that for `O=C(OCc1ccccc1)c1ccc(O)cc1` [Benzylparaben] was greater than 50 µM; that for `O=C(Oc1ccccc1)c1ccc2ccccc2c1O` [Phenyl 1-hydroxy-2-naphthoate] was 84.9 µM.
To `CN(C)CCN1C(=O)c2ccccc2N(C)c2ccccc21` [Dibenzepin hydrochloride] belongs 36.6 µM; to `CCCCCCC(=O)O[C@H]1CC[C@H]2[C@@H]3CCc4cc(O)ccc4[C@H]3CC[C@]12C` [Estradiol enanthate], 18.9 µM; to `OC[C@H]1O[C@@H](n2cnc3c(=S)nc[nH]c32)[C@H](O)[C@@H]1O` [Thioinosine], 21.8 µM.
Consider `O=C1c2ccccc2C(=O)N1CCc1noc(-c2ccc(CN3CCCCCC3)s2)n1` [PharmaGSID_48172], for which the concentration at half-maximal activity (AC50) stood at 75.2 µM.
For `CC1(C)C2=CCCC(C)(C)[C@]23CC[C@H]1C3` [(-)-Isolongifolene], the AC50 is 54.9 µM.
`Nc1ccc2c3c(cccc13)-c1ccccc1-2` [3-Aminofluoranthene]: the AC50 worked out at 40.9 µM.
Regarding `CCCCC(CC)COC(=O)c1ccc(N(C)C)cc1` (stereo not drawn) [2-Ethylhexyl 4-(dimethylamino)benzoate], the concentration at half-maximal activity (AC50) worked out at 47.2 µM.
To `CC/C=C\CC/C=C/C=O` [trans-2,cis-6-Nonadienal] belongs 69.9 µM; to `COC(=O)C(C)N(C(=O)Cc1ccccc1)c1c(C)cccc1C` (stereo not drawn) [Benalaxyl], greater than 90 µM.
To `CC(C)(C)c1ccc(OC(=O)c2ccccc2O)cc1` [4-tert-Butylphenyl salicylate] belongs greater than 90 µM.
The value for `NC1CCN(c2nc3c(cc2F)c(=O)c(C(=O)O)cn3-c2ccc(F)cc2F)C1` (stereo not drawn) [Tosufloxacin toluenesulfonic acid] was 21.1 µM; that for `C[C@]12CC[C@@H]3c4ccc(O)cc4CC[C@H]3[C@@H]1CC[C@@H]2O` [17beta-Estradiol] was 31.7 µM; that for `CC(C)Cc1ccc(C(C)C(=O)O)cc1` (stereo not drawn) [Ibuprofen] was greater than 50 µM.
